This is a sample that favours compounds with a hit; in the whole collection about 10% have one here.
Pf growth 48h: P. falciparum growth inhibition at 48 hours (one generation). P. falciparum luciferase growth in erythrocytes, 48 h. Potency, µM (doses to about 28.7 µM), without a hit: at the top dose activity change, negative = inhibition, most hits filed as inhibitors. 310,000 compounds, 5.9% hits. AID 504832; active means well fitted inhibition curve with a large enough effect; inconclusive means small, poorly fitted or top-dose-only effect, or another doubt; inactive means no such curve, though single readings can be large or run the other way; further: on the % scale 0 is the no-effect control and ±100 the full control effect
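Cell-based growth assay: transgenic P. falciparum expressing firefly luciferase, cultured in red cells within RPMI 1640 containing 0.5% w/v Albumax, 24 mM bicarbonate and gentamycin. A drop in luciferase activity indicates inhibition.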
NS1 inh: inhibitors of influenza NS1 protein function; AID 2326; 270,000 compounds, 0.4% hits; Potency, µM (series often up to 46.1 µM), for the others: at the top dose activity, positive = more growth; further: actives are rising curves; nearly all actives have a fitted effect of over 50% in size
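S. cerevisiae expressing influenza A NS1, grown in glucose, washed, then diluted 1:100 into pH 6.0 -URA galactose medium with 23 nl compound. Growth recovery read as OD600; NS1-free strain serves as control.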
Pf growth 96h: inhibits malaria parasite growth, 96 h. P. falciparum luciferase reporter growth, 96 h. Potency, µM (highest dose often 28.7 µM), without a hit: at the top dose activity change, negative = inhibition, actives largely listed as inhibitors. 320,000 compounds, 6.9% hits. AID 504834; active means well fitted inhibition curve with a large enough effect; inconclusive means small, poorly fitted or top-dose-only effect, or another doubt; inactive means no such curve, though single readings can be large or run the other way; further: on the % scale 0 is the no-effect control and ±100 the full control effect
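96 h incubation, 37 C, 5% CO2, of luciferase-reporter P. falciparum-infected RBCs (2% hematocrit, 0.05% parasitemia final) with test compounds; endpoint luminescence.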
SARS PLP yeast: SARS-CoV PLP inhibition in yeast. AID 485353. Potency, µM (doses to about 32.9 µM), for inactives: at the highest dose activity, positive = growth rescue, usual class: activators. 330,000 compounds, 0.19% hits. S. cerevisiae expressing SARS-CoV PLpro, growth rescue; further: 0% is about no effect; nearly all actives have a fitted effect of over 55% in size
An asterisk follows results filed as active; u = inconclusive; x = no result shown; [ ] = dose if it differs, or a comment. Unless noted, the call rests on the fitted dose curve. Potency means the concentration at half of the fitted maximal effect.

SMILES | Pf growth 48h | NS1 inh | Pf growth 96h | SARS PLP yeast
O=C(NCCC1CCCCN1S(=O)(=O)c1ccccc1)C(=O)NC1CCCC1 (stereo unspecified) | 0% | x | u | -1%
COc1cc2c(cc1OC)C(C(=O)Nc1ccc3c(c1)OCCO3)C1c3ccccc3CCN1C2=O (stereo unspecified) | -9% | -44% | 9.3µM* | 5%
Cc1cc(C)c2[nH]c(=O)c(C(c3nnnn3C(C)(C)C)N(Cc3ccco3)CC3CCCO3)cc2c1 (stereo unspecified) | x | 9% | 1.9µM* | 8%
CN(CCOc1ccc(-c2ccn(S(=O)(=O)c3c(Cl)cccc3Cl)n2)cc1)c1ccccn1 | u | 9% | 2.6µM* | u
O=C(Nc1ccccc1F)c1ccco1 | 39% | 7% | -22% | -7%
CC1Oc2ccccc2N(CC(=O)NCCN2CCOCC2)C1=O (stereo unspecified) | 24% | 1% | 8% | 0%
OCCN1CCN(c2nc(N3CCCCC3)nc(N3CCCCC3)n2)CC1 | 10µM* | -14% | 60% | -2%
COc1ccc(OC)c(CCNC(=O)C(=O)Nc2ccc3nc4n(c(=O)c3c2)CCCCC4)c1 | 4.1µM* | -4% | 4% | -2%
COc1cc(-c2nnc3sc(C4CCCCC4)nn23)cc(OC)c1OC | 8.3µM* | -152% | 5.2µM* | -2%
O=C(NCCc1c[nH]c2ccccc12)C(=O)Nc1cc2c3c(c1)CC(=O)N3CCC2 | 1µM* | x | 2.9µM* | -1%
CCCN(CCC)CCc1cccc2c1CC(=O)N2 | -14% | 0% | -11% | x
Cc1ccnc2c1ccc1cccnc12 | 1.2µM* | x | 0.83µM* | 2%
Cc1cc(Cl)c(S(=O)(=O)N2CCCCCC2)cc1OCC(=O)NC1CCCCC1 | x | -11% | 0.059µM* | -1%
CC(=O)Nc1ccc(/C(C)=N/Nc2nc(Nc3ccccc3)nc(N3CCOCC3)n2)cc1 | 2.1µM* | 2% | 26% | -1%
CC(C)CN1CCC(=O)N([C@H](CSc2ccc(Br)cc2)Cc2ccccc2)CC1 | u | 2% | u | -1%
O=C(NCc1ccccc1)N[C@@H](Cc1ccccc1)C(=O)O | 17% | 6% | u | -2%
CC(C)CNC(=S)NNC(=O)c1csc2c1CCC(C)C2 (stereo unspecified) | x | -2% | 6.6µM* | 0%
CN1/C(=C\C=C2/C(=O)Oc3ccccc3C2=O)C(C)(C)c2ccccc21 | 12µM* | 0% | u | 8%
NC1=NC2(CCCCC2)N(c2cccc(Cl)c2)C(N)=N1 | x | 2% | u | 1%
COc1ccccc1N1CCN(c2nccc(C)n2)CC1 | 25% | -6% | 2% | 2%
CC(=O)Nc1cccc(NS(=O)(=O)Cc2ccc(Cl)cc2)c1 | -15% | -50% | 15µM* | 2%
O=C(NCc1ccc(OC(F)(F)F)cc1)C1CCC(=O)N(C2CC2)C1 (stereo unspecified) | 15% | 5% | 2% | -5%
Nc1c2c(nc3ccccc13)CCCC2O (stereo unspecified) | -5% | 1% | 11µM* | x
COc1cc(NC(=O)C[n+]2ccc(C(=O)c3ccccc3)cc2)cc(OC)c1 | x | x | x | -8%
ClC(=Nc1cccc2ccccc12)N(c1ccccc1)c1ccccc1 | x | -7% | x | x
SMILES | Pf growth 48h | NS1 inh | Pf growth 96h | SARS PLP yeast
CCO[C@H]1OC(C(=O)NCc2nc3ccccc3[nH]2)=C[C@@H](C)[C@@H]1CCCO | 49% | -2% | 47% | 2%
O=c1[nH]c2ccc(S(=O)(=O)Nc3ccccc3O)cc2[nH]1 | 8% | -68% | 84% | -5%
CN(Cc1nc(-c2cccnc2)no1)S(=O)(=O)c1ccc(Br)cc1 | -8% | -7% | 8.3µM* | -20%
CCCC(=O)c1ccc(N2CCN(C(=O)OCC)CC2)c(F)c1 | 5% | -22% | 9.3µM* | 3%
CCOC(=O)C1CCCN(C2=NC(=O)/C(=C/c3ccc(OC)cc3)S2)C1 (stereo unspecified) | 10µM* | -8% | u | -3%
N#Cc1ccccc1-c1csc(N2CCC(C(N)=O)CC2)n1 | 9% | x | 7% | x
CCc1ccc(-c2cc(C)no2)cc1S(=O)(=O)N1CCN(C(=O)c2ccco2)CC1 | u | -19% | 9.3µM* | -2%
Cn1c(CSCc2ccc(F)cc2)nnc1SCC(=O)Nc1nccs1 | u | 4% | x | 1%
Cc1cc(C)n2nc(SCC(=O)N(CC(C)C)c3c(N)n(CC(C)C)c(=O)[nH]c3=O)nc2n1 | 7% | x | 4% | 3%
CC(C)Oc1ccc(C(=O)NN2C(=O)NC3(CCCCC3)C2=O)cc1 | 18% | x | 58% | -2%
CCCCn1c(=N)n(CCOc2ccc(C)cc2)c2ccccc21 | 7.4µM* | -16% | 14% | 1%
CCC1=C(OC(=O)N(CC)CC)N2C(=O)OC(=NCCc3c[nH]c4ccccc34)[C@]2(C)[C@H]2C1=CC[C@H]1C(=O)NC(=O)[C@H]12 | 12µM* | -10% | u | 2%
COc1ccccc1C(=O)NCCN1CCN(c2ccccc2)CC1 | 47% | -3% | u | 0%
CCOc1ccc(C2(C)CC(=O)N(C)C2=O)cc1 (stereo unspecified) | -8% | -1% | -16% | u
Cc1nnc(SCCn2c(N3CCC(Cc4ccccc4)CC3)nc3c2c(=O)[nH]c(=O)n3C)s1 | u | 0% | 9.3µM* | 1%
CCNC(=O)/C(C#N)=C/c1c(N(Cc2ccccc2)Cc2ccccc2)nc2ccccn2c1=O | 3.7µM* | 27% | 13µM* | u
Cc1ccc(NC(=O)c2ccc(NCCCN3CCOCC3)c([N+](=O)[O-])c2)cc1Cl | 2.3µM* | -14% | 79% | -14%
CCCn1nc(C(=O)NNC(=O)c2cccc(S(=O)(=O)NC(C)C)c2)c2ccccc2c1=O | 3.3µM* | 4% | 1.2µM* | 9%
CC(C)c1nnc(-c2ccc(Cl)cc2)c(N(C)C)n1 | u | -50% | 9.3µM* | -1%
O=C(N/N=C\c1cccs1)c1sccc1-n1cccc1 | u | x | 13µM* | -2%
Cc1cccc(OCCCN2CCOCC2)c1C | 34% | -14% | 6.6µM* | 0%
Cc1ccc(NC(=O)CN2C(=O)CC(C)S(=O)(=O)c3ccccc32)cc1 (stereo unspecified) | -1% | -4% | -12% | -6%
Cc1ccccc1N1CC(C(=O)Nc2ccncc2)CC1=O (stereo unspecified) | -12% | x | 13µM* | -2%
CCCCc1cc(=O)oc2cc(C)cc(OCC(=O)N3C[C@H]4C[C@@H](C3)c3cccc(=O)n3C4)c12 | 10µM* | -12% | u | -4%
CN1CCN(c2ccncc2S(=O)(=O)N2CCN(C)CC2)CC1 | x | 0% | x | x
CC(C)c1ccc(C2c3[nH]c4ccccc4c3C[C@H]3C(=O)N(c4ccccc4C(=O)N4CCC(C(=O)O)CC4)C(=O)N23)cc1 (stereo partly specified) | 1.7µM* | -18% | 1.5µM* | -1%
Cc1nn(CC(=O)N2CCC(C(N)=O)CC2)c(=O)c2nn(-c3ccccc3)c(C)c12 | 22% | 9% | -10% | 9%

Assay outcomes (PubChem BioAssay)
